# Measurements taken from PubChem BioAssay AID720690 (Broad Institute, 2013).
# Potency and affinity values are given separately. Calls of active or inactive are those of the source.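 How the source made its calls: active means every repeat run showing a signal drop whose fitted half-maximal concentration is at most twice the top tested concentration; inconclusive means repeat runs disagree, or flat partial drop, or poor fit; inactive means the rest.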
# Test: general mammalian cell viability loss – activator set, cherry-pick, cytotoxicity control for miR-122 modulator project, dose response (AID 720690)
# Details: HEK293T viability, CellTiter-Glo luminescence, 48 h; series mostly up to 26 µM
row,SMILES,outcome
1,CC(C)N(C[C@H]1[C@H](c2ccccc2)[C@@H](CO)N1S(C)(=O)=O)C(=O)CN(C)C,inactive
2,CNC(=O)C[C@H]1CC[C@@H]2[C@H](COc3ccc(NC(=O)NC(C)C)cc3C(=O)N2C)O1,inactive
3,CN(C(=O)C12CC3CC(CC(C3)C1)C2)C1CCS(=O)(=O)C1 (centres undefined),inactive
4,Cc1cc2[nH]c3c4ccccc4nc(C)c3c2cc1C,inactive
5,O=C(NC[C@H]1[C@@H](c2ccccc2)[C@@H](CO)N1CC1CCCC1)c1ccncc1,inactive
6,CCC(=O)N1[C@H](CN(CC)C(=O)c2ccccc2)[C@@H](c2ccccc2)[C@@H]1CO,inactive
7,COCC(=O)N(C[C@H]1N[C@@H](CO)[C@@H]1c1ccc(C2=CCCC2)cc1)C(C)C,inactive
8,CCCNC(=O)C[C@H]1CC[C@@H]2[C@H](COc3ccc(NC(=O)c4cccs4)cc3C(=O)N2C)O1,inactive
9,C[C@@H]1CN([C@@H](C)CO)S(=O)(=O)c2ccc(C3=CCCCC3)cc2O[C@@H]1CN(C)C(=O)Nc1ccc2c(c1)OCO2,inactive
10,CN1C(=O)c2cc(NC(=O)c3cccc(F)c3)ccc2OC[C@H]2O[C@H](CC(=O)O)CC[C@H]21,inactive
11,O=S(=O)(Nc1nccs1)c1ccc(NS(=O)(=O)c2cccs2)cc1,inactive
12,CN1C(=O)c2cc(NC(=O)Nc3ccccc3Cl)ccc2OC[C@H]2O[C@H](CC(=O)O)CC[C@@H]21,inactive
13,CCCNC(=O)N1[C@H](CO)[C@@H](c2ccccc2)[C@H]1CNC(=O)c1ccccc1,inactive
14,O=C(NCCCN1CCCC1)c1ccc(CSCc2cccc(Cl)c2)o1,inactive
15,CCOc1ccc(C(CCc2ccccc2)NC(=O)c2ccccc2F)cc1OCC (centres undefined),inactive
16,Cc1nn(C)cc1NC(=O)C[C@@H]1CC[C@@H]2[C@@H](COc3ccc(NC(=O)Nc4cccc(Cl)c4)cc3C(=O)N2C)O1,inactive
17,COc1ccc(N2CCc3c(C)nc4c(OC)cc(OC)cc4c32)c(OC)c1,inactive
18,CCC(=O)N1[C@H](CO)[C@@H](c2ccccc2)[C@@H]1CN(C)C(=O)CN1CCOCC1,inactive
19,Nc1ccc(Oc2ccc(Br)cc2)cc1,inactive
20,COCC(=O)NC[C@@H]1[C@H](c2ccc(C3=CCCC3)cc2)[C@H](CO)N1C(=O)C1CC1,inactive

row,SMILES,outcome
1,COc1ccc(-c2cn3c(C)c(C(=O)Nc4cccc(NC(C)=O)c4)sc3n2)cc1,inactive
2,COc1ccc(S(=O)(=O)Nc2cc(C)cc(C)n2)c2ccccc12,inactive
3,O=C(C1CC1)N1C[C@H]2[C@@H](c3ccccc31)[C@H](CO)N2C(=O)c1ccccc1F,inactive
4,COc1cccc(S(=O)(=O)N(C)C[C@@H]2Oc3cc(C4=CCCC4)ccc3S(=O)(=O)N([C@H](C)CO)C[C@@H]2C)c1,inactive
5,O=C(C1CC1)N(CCN(C(=O)C1CC1)c1ccccc1)c1ccccc1,inactive
6,CN1C(=O)c2cc(NC(=O)c3cc(F)cc(F)c3)ccc2OC[C@@H]2O[C@@H](CC(=O)O)CC[C@@H]21,inactive
7,CN1C(=O)c2cc(NC(=O)Nc3cccc(Cl)c3)ccc2OC[C@H]2O[C@H](CC(=O)NCCc3ccncc3)CC[C@H]21,inactive
8,CCCC#Cc1ccc2c(c1)O[C@H](CN(C)C(=O)c1ccncc1)[C@H](C)CN([C@@H](C)CO)S2(=O)=O,inactive
9,CCC(=O)N1[C@H](CN(C(C)C)S(C)(=O)=O)[C@H](c2ccccc2)[C@@H]1CO,inactive
10,CN1C(=O)c2cc(NC(=O)c3cccs3)ccc2OC[C@@H]2O[C@@H](CC(=O)O)CC[C@@H]21,inactive
11,N#Cc1ccc(C(=O)Nc2ccc(N3CCN(C(=O)c4ccco4)CC3)cc2)c(F)c1,inactive
12,CO[C@@H]1CN(C)C(=O)c2ccc(NS(C)(=O)=O)cc2OC[C@H](C)N(C(=O)CN(C)C)C[C@@H]1C,inactive
13,CN1C(=O)c2cc(NC(=O)Cc3ccccc3)ccc2OC[C@@H]2O[C@@H](CC(=O)NCc3ccc(Cl)cc3)CC[C@H]21,inactive
14,CN1C(=O)c2cc(NC(=O)Nc3cccc(Cl)c3)ccc2OC[C@@H]2O[C@H](CC(=O)NCCc3ccncc3)CC[C@H]21,inactive
15,COc1ccc(OC)c(Nc2cc(C)nc3ccc(C)cc23)c1,inactive
16,CCCCc1cc(=O)oc2cc(C)cc(OC(C)C(=O)O)c12 (centres undefined),inactive
17,COc1cccc(CNC(=O)C[C@H]2CC[C@@H]3[C@H](COc4ccc(NC(C)=O)cc4C(=O)N3C)O2)c1,inactive
18,CN(C)CCNc1ncnc2c1sc1nc(N3CCOCC3)c3c(c12)CC(C)(C)SC3,inactive
19,CO[C@H]1CN(C)C(=O)c2cc(NC(=O)c3ccccc3F)ccc2OC[C@@H](C)N(C)C[C@@H]1C,inactive
